This is a sample that favours compounds with a hit; in the whole collection about 19% have one here.
DT40 TDP1 no CPT – qHTS for Inhibitors of human tyrosyl-DNA phosphodiesterase 1 (TDP1): qHTS in cells in absence of CPT | DT40 Tdp1-/- hTDP1 cells, no CPT, ATP luminescence, 48 h | Potency, µM (titrated, usually from 46.2 µM), inactives show at the top dose activity change, negative = growth inhibition, actives largely listed as inhibitors | 420,000 tested, 15% active | AID 686978, 2013; further: nearly all actives have a fitted effect of over 55% in size
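Stably hTDP1-transfected Tdp1-null chicken DT40 cells were treated with library compounds minus camptothecin and grown for at least 48 hr at 37 °C, after which cellular ATP was quantified by luminescence.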
VP16 counter – counter-screen for ROR gamma inhibitors: Gal4-VP16 reporter; Drosophila S2 Gal4-VP16 UAS-luciferase, luminescence, 20 h; Potency, µM (series often up to 53.6 µM), for inactives: top-dose activity, negative = inhibition, usual class: inhibitors; 310,000 tested, 3.5% active; AID 2546;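 further: Gal4-VP16 expression switched on by copper sulfate through the metallothionein promoter; nearly all actives have a fitted effect of over 50% in size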
RORg inh – blocks mouse ROR gamma transcriptional activity; P51450; Drosophila S2 Gal4-RORgamma UAS-luciferase reporter, 20 h; Potency, µM (doses to about 53.6 µM), for the others: at the highest dose activity change, negative = inhibition, most hits filed as inhibitors; 310,000 tested, 5.4% active; AID 2551; further: nearly all actives have a fitted effect of over 60% in size
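Read-out: Photinus luciferase luminescence; inhibitors lower reporter signal. Insect Schneider cells with Gal4-ROR gamma fusion under metallothionein promoter, UAS reporter; 700 uM final copper sulfate induction, 20 hr, ambient temperature.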
TDP1 inh – blocks human tyrosyl-DNA phosphodiesterase 1; 350,000 tested, 0.28% active; Q9NUW8; recombinant TDP1, AlphaScreen DNA substrate cleavage; Potency, µM (top dose mostly 130 µM), for the others: top-dose activity change, negative = inhibition, usual class: inhibitors; further: nearly all actives have a fitted effect of over 40% in size
Target sequence (Q9NUW8 whole entry, looked up): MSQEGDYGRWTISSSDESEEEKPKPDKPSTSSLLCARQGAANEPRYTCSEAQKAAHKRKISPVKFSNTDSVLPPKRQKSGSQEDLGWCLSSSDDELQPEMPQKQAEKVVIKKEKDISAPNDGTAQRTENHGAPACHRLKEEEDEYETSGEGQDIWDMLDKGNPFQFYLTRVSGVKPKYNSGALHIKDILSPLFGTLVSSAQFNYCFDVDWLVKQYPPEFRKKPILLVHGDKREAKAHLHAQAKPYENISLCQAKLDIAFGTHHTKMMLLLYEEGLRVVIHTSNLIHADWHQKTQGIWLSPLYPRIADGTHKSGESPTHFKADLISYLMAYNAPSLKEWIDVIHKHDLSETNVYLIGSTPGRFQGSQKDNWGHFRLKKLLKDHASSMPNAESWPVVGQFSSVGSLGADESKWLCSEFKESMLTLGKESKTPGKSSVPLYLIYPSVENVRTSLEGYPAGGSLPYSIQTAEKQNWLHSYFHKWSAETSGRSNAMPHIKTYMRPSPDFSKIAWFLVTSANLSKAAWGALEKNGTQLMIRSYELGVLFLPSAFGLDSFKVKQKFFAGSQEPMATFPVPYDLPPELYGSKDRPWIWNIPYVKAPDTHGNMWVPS
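Enzyme-compound mixtures sat 15 min at room temperature, followed by a 5 min reaction with 15 nM final substrate and 10 min with AlphaScreen beads. Recombinant human Tdp1 was used at 1 nM final.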
TDP1 cell CPT – growth inhibition of DT40 Tdp1-/-;hTDP1 cells with camptothecin (screen for TDP1 inhibitors) | AID 686979 | chicken DT40 Tdp1-/-;hTDP1 cells + 20 nM CPT, ATP luminescence, 48 h | 420,000 tested, 12% active | Potency, µM (top dose mostly 46.2 µM), for the others: top-dose activity change, negative = growth inhibition, hits mostly inhibitors; further: nearly all actives have a fitted effect of over 55% in size
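Cell growth measured by CellTiter-Glo luminescence after a minimum 48 h, 37 C compound exposure with 20 nM CPT in Tdp1-knockout DT40 cells stably expressing hTDP1, seeded 400/well; qHTS titration format.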
The depositor's hits bear a star; ? = inconclusive; nt = no result shown; ! = repeats disagree; [ ] = dose if it differs, or a comment. The call rests on the fitted dose curve; in most records, active means well fitted curve in the direction sought with a large enough effect; inconclusive means small, poorly fitted or top-dose-only effect, or another doubt; inactive means no such curve, though single readings can be large; an effect the other way counts as inactive or inconclusive. On the % scale 0 is the no-effect control and ±100 the full control effect; potency means the concentration at half of the fitted maximal effect.

SMILES | DT40 TDP1 no CPT | VP16 counter | RORg inh | TDP1 inh | TDP1 cell CPT
CC(CCc1ccccc1)NC(=O)CCCCCNc1nc(=S)[nH]c2ccccc12 (stereo not drawn) | nt | ? | ? | 6.9% | nt
Cc1ccc(C)c(NC(=O)C(=O)NCC(c2cccnc2)N2CCN(c3ccc(F)cc3)CC2)c1 (stereo not drawn) | 4.61µM* | nt | nt | -3.9% | 4.61µM*
COc1ccccc1N1CCN(C(c2ccccc2)c2nnc(-c3ccccc3Cl)o2)CC1 (stereo not drawn) | ? | nt | nt | 8.4% | 29.1µM*
O=C(NC(Cc1c[nH]c2ccccc12)c1nnc2n1CCCCC2)c1ccccc1Cl (stereo not drawn) | -15.2% | -23.9% | 2.3% | 5.7% | -25.8%
O=C(Nc1nc(N2C(=O)c3ccccc3C2=O)n(-c2ccccc2)n1)c1ccc(Cl)cc1 | -10.6% | ? | 14.1µM* | 10.4% | -6.5%
C[C@H](c1ccccc1)N1C[C@@H](COCc2ccccc2)Oc2cc(N3CC[C@H](O)C3)ccc2S1(=O)=O | 16.4µM* | nt | nt | nt | ?
Cc1ccccc1C(=O)Nc1nnc(SC(C)C)s1 | -1.5% | -0.4% | 2.51µM* | 3.8% | -18.9%
N#Cc1c(Nc2ccc(F)cc2)sc(C(=O)c2ccc(F)cc2)c1N | -25.0% | -17.4% | -32.3% | -3.9% | -23.7%
CC1CC(C)CN(c2ncnc3c2cnn3C)C1 (stereo not drawn) | ? | 7.7% | -14.3% | -1.2% | -15.4%
Cc1c(-c2ccc(Cl)cc2)oc(=O)c2c(N)n(-c3ccccc3)nc12 | 7.31µM* | ? | 7.94µM* | 50.1µM* | ?
CCOC(=O)C1=C[C@@H](C(C)(C)C)N(S(=O)(=O)c2ccc(C)cc2)[C@H]1c1ccc(OC)cc1 | 20.6µM* | nt | nt | nt | ?
O=C(NCCC1=CCCCC1)c1c(O)nc2ccccn2c1=O | 14.6µM* | 18.0% | 1.8% | 5.8% | 11.6µM*
Cc1cc(C)n2[nH]c(=O)cc2n1 | -9.7% | nt | nt | nt | -10.8%
COc1ccc(C2C(C(=O)c3sc(C)nc3C)=C(O)C(=O)N2CCCn2ccnc2)cc1OC (stereo not drawn) | 2.8% | 3.8% | 4.9% | 1.5% | 9.0%
Cc1cccc(CSc2nnc(CCCCCNC(=O)OC(C)(C)C)o2)c1 | 16.4µM* | ? | ? | 1.4% | ?
Cc1ccc(C2CC(=O)Oc3ccc(C(C)(C)C)cc32)cc1 (stereo not drawn) | nt | ? | ? | -2.0% | nt
CCCCC(=O)Nc1sc2c(c1-c1nc3ccccc3s1)CCN(C(C)=O)C2 | nt | ? | ? | 5.4% | nt
COC(=O)Cn1c(CN(Cc2ccccc2)Cc2ccccc2)nc2c1c(=O)[nH]c(=O)n2C | ? | -6.2% | 17.3% | 4.8% | -29.9%
Cc1c2cnn(CC(=O)NCCc3ccccc3)c(=O)c2c(C)n1Cc1ccccc1Cl | ? | nt | nt | 7.6% | ?
CC1CCCCC1NC(=O)C1Cc2ccccc2CN1S(C)(=O)=O (stereo not drawn) | -23.6% | 10.4% | 4.8% | 4.3% | -8.7%
CCOCCn1c(CN(C)Cc2ccccc2)nc2c1c(=O)n(C)c(=O)n2C | 23.1µM* | 3.3% | 1.0% | nt | ?
Cc1cc(C)nc(SCc2cc(=O)c(OC(=O)c3ccc(Cl)c([N+](=O)[O-])c3)co2)n1 | -16.9% | -23.6% | -11.2% | -2.6% | -25.7%
Cc1nn2c(=O)cc(COC(=O)c3cccc(NC(=O)c4ccc(F)cc4)c3)nc2s1 | 10.3µM* | nt | nt | 3.8% | 11.6µM*
C/C(=N\N1CCN(C)CC1)c1ccc(Cl)c(Cl)c1 | ? | 15.3% | -3.1% | -2.5% | -1.2%
Cc1ccc(NC(=O)CSc2nnc3ccccn23)cc1 | 6.5% | 2.1% | -0.5% | -1.8% | -11.4%
SMILES | DT40 TDP1 no CPT | VP16 counter | RORg inh | TDP1 inh | TDP1 cell CPT
COP(=O)(OC)c1nc(-c2ccc(C)cc2)oc1N1CCCCC1 | 14.6µM* | -2.5% | -2.9% | nt | ?
COc1cccc(O)c1CN1CCC(C(=O)Nc2ccc(Oc3cccnc3)cc2)CC1 | 13µM* | 4.5% | 29.6% | 7.5% | 20.6µM*
O=C1C=CC(=Nc2ccc3c(c2)Cc2cc(F)ccc2-3)O1 | 7.31µM* | nt | nt | nt | 5.17µM*
COc1ccc(CCNC(=O)c2cc(-c3cc(C)ccc3O)n[nH]2)cc1OC | ? | 1.0% | 8.6% | 6.0% | ?
Cn1ccc2c(N3c4ccccc4CCc4ccccc43)cc3c(c21)C1CCC3C1 (stereo not drawn) | 5.17µM* | nt | nt | nt | 2.31µM*
COc1ccc(OC)c(-c2nc(C(=O)NC3CCN(Cc4ccccc4)CC3)cc3c2[nH]c2ccccc23)c1 | 11.6µM* | -25.7% | 25.3% | nt | 10.3µM*
COc1ccc(N=C2NN=C(c3c(C)[nH]c4ccccc34)CS2)cc1 | 23.1µM* | 2.6% | 36.5% | 8.2% | ?
Cc1ccc(C(=O)CC2(O)C(=O)N(Cc3ccccc3F)c3ccccc32)cc1 (stereo not drawn) | ? | nt | nt | 4.5% | ?
COc1ccc(C2CC=C(C(C)=O)CN2S(=O)(=O)c2ccc(C)cc2)cc1 (stereo not drawn) | 23.1µM* | nt | nt | nt | ?
Cc1cccc(N2C(=O)C(CC(=O)Nc3ccc(F)cc3)N(C3CCCC3)C2=O)c1 (stereo not drawn) | ? | nt | nt | 0.0% | ?
COc1cc(F)ccc1S(=O)(=O)n1c(C)nc2ccccc21 | ? | -15.4% | -17.7%[1.91 µM] | nt | ?
Cc1ccc(SC2=NS(=O)(=O)c3ccccc32)c(C)c1 | 1.26µM* | nt | nt | 0.6% | 1.41µM*
CCOC(=O)c1c(S(=O)(=O)N2CCc3ccccc32)c(C)n(C)c1C | ? | 1.4% | -3.2% | 7.4% | 23.1µM*
CC(C)=NNc1nc2c(c(=O)n(C)c(=O)n2C)n1CCc1ccccc1 | -29.4% | 8.3% | -17.0% | 7.5% | ?
Cc1nn(-c2nc3ccccc3[nH]2)c(=O)c2ccccc12 | 2.06µM* | 0.316µM* | 0.178µM* | -6.0% | 1.84µM*
CCN1CCN(c2cc(C)c3cc(NC(=S)N4CCN(c5ccc(F)cc5)CC4)ccc3n2)CC1 | ? | 5.2% | 1.6% | 4.6% | 20.6µM*
COc1ccc2[nH]c(C)cc(=O)c2c1 | ? | -10.7% | -3.0% | -4.9% | -24.7%
CCOc1cc(NC(=S)NCCCN(C)C)c(OCC)cc1NC(=O)c1cccs1 | -23.3% | 6.6% | -13.2% | 5.5% | -2.5%
CCOc1ccc(NS(=O)(=O)c2ccc3[nH]cc(C(=O)NCc4ccco4)c(=O)c3c2)cc1 | -26.7% | nt | nt | ? | 0.1%
CCCOc1ccc(C2C(C(=O)/C=C/c3ccco3)=C(O)C(=O)N2CCN2CCOCC2)cc1OC (stereo not drawn) | -1.5% | 2.1% | -5.0% | -4.6% | 1.2%
CC(=O)Nc1ccc(C(=O)N/C(=C/c2ccccc2)C(=O)NCc2ccco2)cc1 | 2.5% | -9.8% | -8.1% | 0.0% | 9.3%
COc1cccc(C(=O)Nc2ncc3c(n2)CC(C)(C)CC3=O)c1 | 16.4µM* | 4.3% | 6.3% | 3.1% | ?
Cc1ccc(-c2csc(/C(C#N)=C(\O)CCl)n2)cc1 | ? | ? | ? | 2.6% | ?
CC1CN(C(=S)Nc2cccc(Cl)c2Cl)CC(C)O1 (stereo not drawn) | 20.6% | ? | 17.8µM* | 1.0% | 0.0%
O=C(CSc1nc(-c2ccco2)cc(C(F)(F)F)n1)N1CCN(c2cccc(Cl)c2)CC1 | 23.1µM* | -13.5% | ? | 5.2% | ?

High-throughput results deposited in PubChem by National Center for Advancing Translational Sciences (NCATS).
